Growth data for twelve compounds are collected here from PubChem BioAssay (NCI).

Among the test systems are HCT-15 colon; HT29 colon; SNB-75 CNS; SNB-19 CNS; U251 CNS; PC-3 prostate; SK-MEL-5 melanoma; UACC-62 melanoma; LOX IMVI melanoma; SK-MEL-28 melanoma.
Holding throughout (assay): NCI-60 one-dose screen, 48 h (100 = growth as untreated, 0 = no growth, -100 = all killed)
Holding throughout (settings): 10 µM unless noted

About 83,000 compounds went through this panel and 20% of them were active in at least one assay; those are over-represented in the sample as a whole.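 Plates (96-well) were seeded with cells, treated with compound at one concentration, and incubated for 48 hours before percent growth was determined.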 Unmarked numbers belong to inactive results. The source made the active and inactive calls. How the source made its calls: active means growth percent below 10; inactive means the rest.

Consider `CCCCCCCCCc1ccc(C(=O)Nc2cc(C)ccc2C(=O)OC)cc1`, for which the growth in the experiment with HCT-15 colon is 103%; with HT29 colon, 98.9%; in the experiment with SNB-75 CNS, 117%; in the experiment on SNB-19 CNS it was 106%; in the experiment on U251 CNS it was 112%; in the experiment on PC-3 prostate, 105%. Further, the growth is 102% in the experiment with SK-MEL-5 melanoma, 83.7% with UACC-62 melanoma, 102% with LOX IMVI melanoma and 107% in the experiment on SK-MEL-28 melanoma.
For the compound `COc1ccc(N=Nc2c(N)nn3c(N)c(C#N)c(-c4ccccc4)nc23)cc1`, the growth in the experiment with HCT-15 colon is 70.8%; in the experiment on HT29 colon, 60.9%; with SNB-75 CNS it was -15.8% (active); with SNB-19 CNS, 27.1%; in the experiment on U251 CNS, 21%; with PC-3 prostate, 28.2%. The growth was 34.2% with SK-MEL-5 melanoma, 36.3% with UACC-62 melanoma, 54.9% in the experiment on LOX IMVI melanoma and 66.6% in the experiment with SK-MEL-28 melanoma.
Regarding `COc1ccccc1NC(=O)c1ccc(NC(=O)CCl)s1`, the growth in the experiment with HCT-15 colon is -50.8% (active); with HT29 colon it was -66.1% (active); in the experiment with SNB-75 CNS it was 35.9%; in the experiment on SNB-19 CNS, 42.1%; in the experiment on U251 CNS it was -51.2% (active); in the experiment on PC-3 prostate it was -46.7% (active). Further, the growth in the experiment on SK-MEL-5 melanoma is -23.3% (active); in the experiment with UACC-62 melanoma, -83.2% (active); in the experiment on LOX IMVI melanoma, -93.4% (active); in the experiment with SK-MEL-28 melanoma, 1.77% (active).
Regarding `Cc1nn(-c2ccccc2)c2nc(C)n(CC(=O)N/N=C/c3ccccc3O)c(=O)c12`, the growth in the experiment with HCT-15 colon was 26.7%; with HT29 colon, 41.2%; in the experiment with SNB-75 CNS it was 76.1%; in the experiment on SNB-19 CNS, 36.5%; in the experiment on U251 CNS, 28.7%; in the experiment with PC-3 prostate, 46.8%. For the same compound, the growth is -2.79% (active) in the experiment on SK-MEL-5 melanoma, 3.15% (active) in the experiment on UACC-62 melanoma, 4.1% (active) in the experiment on LOX IMVI melanoma and 37.9% in the experiment on SK-MEL-28 melanoma.
Regarding `CN(C)c1nc(NCCNS(=O)(=O)c2ccc(C(=O)/C=C/c3ccccc3)cc2)nc(N2CCOCC2)n1`, the growth in the experiment on HCT-15 colon is -45.3% (active); with HT29 colon, 3.67% (active); in the experiment with SNB-75 CNS it was 73.2%; in the experiment on SNB-19 CNS, 77%; with U251 CNS, 44%; with PC-3 prostate, 59.6%. The growth in the experiment with SK-MEL-5 melanoma was 83.5%; in the experiment on UACC-62 melanoma, 72.8%; with LOX IMVI melanoma, -63.1% (active); in the experiment on SK-MEL-28 melanoma, 88%.
For the compound `COc1ccc(-c2nc3ccc(-c4nnc(SCC(=O)Nc5ccc(/C(C)=N\O)cc5)o4)cc3[nH]2)cc1`, the growth is 93.4% in the experiment on HCT-15 colon; 86.3% with HT29 colon; 11.8% with SNB-75 CNS; 57% in the experiment with SNB-19 CNS; 18.6% in the experiment with U251 CNS; 44.3% with PC-3 prostate. Moreover, the growth with SK-MEL-5 melanoma is -75.7% (active); in the experiment on UACC-62 melanoma, 14%; in the experiment with LOX IMVI melanoma, 33.8%; in the experiment on SK-MEL-28 melanoma, -64.6% (active).
As to `COc1ccc(-c2nc3ccc(-c4nnc(SCc5ccccc5)o4)cc3[nH]2)cc1OC`, the growth is 35.6% in the experiment on HCT-15 colon; 52.9% in the experiment on HT29 colon; -54.2% (active) in the experiment on SNB-75 CNS; 28.1% with SNB-19 CNS; 0.298% (active) with U251 CNS; 50.9% in the experiment on PC-3 prostate. Further, the growth in the experiment on SK-MEL-5 melanoma was 39.7%; in the experiment on UACC-62 melanoma, 0.287% (active); in the experiment with LOX IMVI melanoma, 7.48% (active); in the experiment with SK-MEL-28 melanoma, 30.6%.
`Cn1cc(Nc2ncnc(-c3ccc(N4CCCC4)c(C#N)c3)n2)cn1`: the growth was 40.8% in the experiment on HCT-15 colon; 74.6% in the experiment on HT29 colon; 30.8% in the experiment on SNB-75 CNS; 92.4% in the experiment on SNB-19 CNS; 94.3% in the experiment on U251 CNS; 78.8% in the experiment on PC-3 prostate. In addition, the growth in the experiment on SK-MEL-5 melanoma is 49%; in the experiment with UACC-62 melanoma it was 59.4%; in the experiment on LOX IMVI melanoma, 48.9%; in the experiment with SK-MEL-28 melanoma, 88.3%.
As to `C[C@H](NC(=O)c1ccc2c(-c3ccc(C(F)(F)F)cc3)cccc2c1)c1ccccn1`, the growth was 20.4% in the experiment with HCT-15 colon; 26.6% with HT29 colon; 87.3% in the experiment on SNB-75 CNS; 42% with SNB-19 CNS; 42.3% with U251 CNS; 34.2% in the experiment with PC-3 prostate. Further, the growth with SK-MEL-5 melanoma is 34.7%; in the experiment with UACC-62 melanoma, 60.3%; in the experiment with LOX IMVI melanoma it was 43.7%; in the experiment with SK-MEL-28 melanoma, 74.6%.
`CCOc1ccc(-c2cc(-c3cc(C(C)C)c(O)cc3C)nn2-c2ccc(S(N)(=O)=O)cc2)cc1`: the growth in the experiment on HCT-15 colon is 4.81% (active); in the experiment with HT29 colon, 98.5%; in the experiment on SNB-75 CNS, 32.6%; in the experiment with SNB-19 CNS, 49%; in the experiment with U251 CNS it was 27.8%; in the experiment with PC-3 prostate, 42.4%. The growth in the experiment on SK-MEL-5 melanoma is 26.3%; in the experiment on UACC-62 melanoma, 24%; in the experiment with LOX IMVI melanoma, 17.9%; in the experiment on SK-MEL-28 melanoma it was 58.5%.
On to `COc1cccc2nc(Nc3cccc(NC(=O)c4ccc(CN5CCN(C)CC5)c(C(F)(F)F)c4)c3)ccc12`, for which the growth in the experiment with HCT-15 colon is -79.1% (active); with HT29 colon, -69.3% (active); in the experiment with SNB-75 CNS it was -97.5% (active); in the experiment on SNB-19 CNS it was -100% (active); with U251 CNS, -73.7% (active); in the experiment with PC-3 prostate, -50.9% (active). Moreover, the growth is -100% (active) with SK-MEL-5 melanoma, -99.1% (active) in the experiment with UACC-62 melanoma, -100% (active) in the experiment on LOX IMVI melanoma and -100% (active) in the experiment on SK-MEL-28 melanoma.
With `C=CCn1c(O)c(N=Nc2nc(-c3cc4ccccc4oc3=O)cs2)c2ccccc21`, the growth in the experiment with HCT-15 colon was 98.4%; in the experiment on HT29 colon, 17.2%; in the experiment on SNB-75 CNS, -25% (active); in the experiment on SNB-19 CNS it was 38.7%; in the experiment with U251 CNS it was 13.3%; in the experiment on PC-3 prostate, 56.4%. For the same compound, the growth in the experiment on SK-MEL-5 melanoma was 33.3%; in the experiment on UACC-62 melanoma it was 52.6%; in the experiment on LOX IMVI melanoma, 70.1%; in the experiment with SK-MEL-28 melanoma, 49.8%.
